# Assay results reported in ChEMBL document CHEMBL1961873, “Compounds: GSK PKIS; Assays: Nanosyn kinase panel” (2012).
# Experiments:
# [1] = target: Dual specificity protein kinase CLK3 (Homo sapiens) (UniProt P49761); settings: at 1 µM;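 also: each value is the mean inhibition of CLK3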
# [2] = target: Dual specificity tyrosine-phosphorylation-regulated kinase 1A (Homo sapiens) (UniProt Q13627); settings: at 0.1 µM
# [3] = target: Dual specificity tyrosine-phosphorylation-regulated kinase 1A (Homo sapiens) (UniProt Q13627); settings: at 1 µM
# [4] = target: Dual specificity tyrosine-phosphorylation-regulated kinase 1B (Homo sapiens) (UniProt Q9Y463); settings: at 0.1 µM
# Sequence of Dual specificity tyrosine-phosphorylation-regulated kinase 1B (Homo sapiens) (Q9Y463 whole entry, looked up): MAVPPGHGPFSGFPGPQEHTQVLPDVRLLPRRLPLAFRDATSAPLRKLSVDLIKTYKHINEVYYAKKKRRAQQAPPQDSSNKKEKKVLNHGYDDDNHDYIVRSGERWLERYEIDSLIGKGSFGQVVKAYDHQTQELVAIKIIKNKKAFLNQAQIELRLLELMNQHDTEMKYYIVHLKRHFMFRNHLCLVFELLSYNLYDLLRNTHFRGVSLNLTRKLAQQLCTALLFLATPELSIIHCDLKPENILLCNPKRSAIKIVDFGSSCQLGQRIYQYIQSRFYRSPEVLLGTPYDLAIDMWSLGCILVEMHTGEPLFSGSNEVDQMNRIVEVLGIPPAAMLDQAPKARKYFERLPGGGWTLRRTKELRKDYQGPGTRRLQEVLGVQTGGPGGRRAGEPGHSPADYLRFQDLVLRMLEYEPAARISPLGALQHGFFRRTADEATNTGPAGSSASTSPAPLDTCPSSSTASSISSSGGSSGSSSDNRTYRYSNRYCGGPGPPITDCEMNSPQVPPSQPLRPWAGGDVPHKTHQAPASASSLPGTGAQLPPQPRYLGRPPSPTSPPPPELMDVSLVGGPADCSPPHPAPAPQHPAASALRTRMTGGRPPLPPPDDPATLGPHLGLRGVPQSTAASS
# [5] = target: Dual specificity tyrosine-phosphorylation-regulated kinase 1B (Homo sapiens) (UniProt Q9Y463); settings: at 1 µM
# [6] = target: T1, Dual specificity tyrosine-phosphorylation-regulated kinase 2 (Homo sapiens) (UniProt Q92630); settings: at 0.1 µM
# T1 sequence (whole entry): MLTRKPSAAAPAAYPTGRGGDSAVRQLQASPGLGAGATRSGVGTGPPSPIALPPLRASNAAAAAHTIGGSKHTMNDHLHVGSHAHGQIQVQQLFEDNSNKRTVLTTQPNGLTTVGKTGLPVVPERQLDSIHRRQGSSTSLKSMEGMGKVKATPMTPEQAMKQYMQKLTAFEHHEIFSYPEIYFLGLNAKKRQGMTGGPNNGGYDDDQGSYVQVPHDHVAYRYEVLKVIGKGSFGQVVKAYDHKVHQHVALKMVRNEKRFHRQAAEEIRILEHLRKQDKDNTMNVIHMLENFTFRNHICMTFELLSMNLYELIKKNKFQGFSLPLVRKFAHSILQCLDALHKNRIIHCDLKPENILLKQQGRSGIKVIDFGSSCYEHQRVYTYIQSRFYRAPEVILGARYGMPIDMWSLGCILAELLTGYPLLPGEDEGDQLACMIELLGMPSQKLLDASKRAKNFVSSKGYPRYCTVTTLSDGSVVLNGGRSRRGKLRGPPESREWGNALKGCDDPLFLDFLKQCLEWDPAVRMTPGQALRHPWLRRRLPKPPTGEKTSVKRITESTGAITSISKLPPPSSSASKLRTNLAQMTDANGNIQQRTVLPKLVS
# [7] = target: T1, Dual specificity tyrosine-phosphorylation-regulated kinase 2 (Homo sapiens); settings: at 1 µM
# [8] = target: Glycogen synthase kinase-3 alpha (Homo sapiens) (UniProt P49840); settings: at 0.1 µM
# Sequence of Glycogen synthase kinase-3 alpha (Homo sapiens) (P49840 2-483 limits assumed): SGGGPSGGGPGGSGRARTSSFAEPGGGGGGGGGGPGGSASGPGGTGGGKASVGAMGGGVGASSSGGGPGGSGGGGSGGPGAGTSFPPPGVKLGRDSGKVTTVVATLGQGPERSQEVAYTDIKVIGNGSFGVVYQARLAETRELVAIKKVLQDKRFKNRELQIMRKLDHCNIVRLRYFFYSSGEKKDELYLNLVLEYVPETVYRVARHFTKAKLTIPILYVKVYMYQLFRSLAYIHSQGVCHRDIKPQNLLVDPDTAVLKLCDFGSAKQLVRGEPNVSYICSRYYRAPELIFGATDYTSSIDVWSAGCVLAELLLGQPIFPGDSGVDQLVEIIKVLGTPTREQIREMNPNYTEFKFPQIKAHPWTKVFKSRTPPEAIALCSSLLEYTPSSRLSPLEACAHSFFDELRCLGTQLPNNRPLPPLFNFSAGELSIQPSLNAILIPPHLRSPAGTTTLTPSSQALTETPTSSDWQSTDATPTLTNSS
# [9] = target: Glycogen synthase kinase-3 alpha (Homo sapiens) (UniProt P49840); settings: at 1 µM
# [10] = target: Glycogen synthase kinase-3 beta (Homo sapiens) (UniProt P49841); settings: at 0.1 µM
# Sequence of Glycogen synthase kinase-3 beta (Homo sapiens) (P49841 whole entry, looked up): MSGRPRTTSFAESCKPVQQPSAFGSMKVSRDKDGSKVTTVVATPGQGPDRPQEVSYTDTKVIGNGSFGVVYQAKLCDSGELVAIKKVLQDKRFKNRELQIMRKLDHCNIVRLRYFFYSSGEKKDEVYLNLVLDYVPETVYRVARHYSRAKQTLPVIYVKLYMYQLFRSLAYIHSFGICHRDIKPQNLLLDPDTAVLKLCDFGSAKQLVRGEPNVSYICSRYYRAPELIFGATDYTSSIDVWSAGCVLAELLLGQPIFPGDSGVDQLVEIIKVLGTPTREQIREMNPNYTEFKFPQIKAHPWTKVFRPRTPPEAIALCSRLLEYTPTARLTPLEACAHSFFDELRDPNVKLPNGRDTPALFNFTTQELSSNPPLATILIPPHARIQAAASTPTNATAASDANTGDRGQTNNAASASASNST
# [11] = target: Glycogen synthase kinase-3 beta (Homo sapiens) (UniProt P49841); settings: at 1 µM
# [12] = target: Homeodomain-interacting protein kinase 1 (Homo sapiens) (UniProt Q86Z02); settings: at 0.1 µM
# Sequence of Homeodomain-interacting protein kinase 1 (Homo sapiens) (Q86Z02 whole entry, looked up): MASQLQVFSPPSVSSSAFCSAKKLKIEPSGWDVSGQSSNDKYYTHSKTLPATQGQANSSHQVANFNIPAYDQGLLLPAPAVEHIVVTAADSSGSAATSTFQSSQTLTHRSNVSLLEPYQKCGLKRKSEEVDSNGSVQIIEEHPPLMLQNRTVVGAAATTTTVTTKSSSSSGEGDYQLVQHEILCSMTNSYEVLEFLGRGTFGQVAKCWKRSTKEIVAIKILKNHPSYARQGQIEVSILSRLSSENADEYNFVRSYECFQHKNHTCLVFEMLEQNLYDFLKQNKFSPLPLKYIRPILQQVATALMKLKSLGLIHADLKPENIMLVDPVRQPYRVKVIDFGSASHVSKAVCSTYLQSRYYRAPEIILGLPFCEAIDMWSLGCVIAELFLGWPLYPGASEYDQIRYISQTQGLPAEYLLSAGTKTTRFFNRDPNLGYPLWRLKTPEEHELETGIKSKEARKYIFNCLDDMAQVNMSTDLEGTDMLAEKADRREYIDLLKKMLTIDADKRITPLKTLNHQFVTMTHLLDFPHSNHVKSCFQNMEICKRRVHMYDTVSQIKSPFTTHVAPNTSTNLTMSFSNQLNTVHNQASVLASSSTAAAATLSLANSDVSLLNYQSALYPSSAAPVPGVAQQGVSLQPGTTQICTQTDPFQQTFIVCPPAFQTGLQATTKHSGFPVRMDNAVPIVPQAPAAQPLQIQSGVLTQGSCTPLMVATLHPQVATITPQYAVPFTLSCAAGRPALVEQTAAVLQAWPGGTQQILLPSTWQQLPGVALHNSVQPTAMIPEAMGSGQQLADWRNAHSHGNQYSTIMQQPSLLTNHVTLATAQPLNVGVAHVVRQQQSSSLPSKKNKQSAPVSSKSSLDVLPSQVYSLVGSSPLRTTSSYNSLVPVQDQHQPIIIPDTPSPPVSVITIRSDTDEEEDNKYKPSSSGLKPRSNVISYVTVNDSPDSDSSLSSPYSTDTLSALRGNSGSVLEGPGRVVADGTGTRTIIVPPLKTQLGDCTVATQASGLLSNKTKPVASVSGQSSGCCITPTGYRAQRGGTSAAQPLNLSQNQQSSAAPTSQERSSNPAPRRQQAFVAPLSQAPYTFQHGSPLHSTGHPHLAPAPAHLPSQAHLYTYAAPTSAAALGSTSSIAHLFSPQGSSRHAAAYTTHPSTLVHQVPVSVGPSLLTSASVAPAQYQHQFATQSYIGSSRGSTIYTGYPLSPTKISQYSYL
# [13] = target: Homeodomain-interacting protein kinase 1 (Homo sapiens) (UniProt Q86Z02); settings: at 1 µM
# [14] = target: T2, Homeodomain-interacting protein kinase 4 (Homo sapiens) (UniProt Q8NE63); settings: at 0.1 µM
# T2 sequence (whole entry): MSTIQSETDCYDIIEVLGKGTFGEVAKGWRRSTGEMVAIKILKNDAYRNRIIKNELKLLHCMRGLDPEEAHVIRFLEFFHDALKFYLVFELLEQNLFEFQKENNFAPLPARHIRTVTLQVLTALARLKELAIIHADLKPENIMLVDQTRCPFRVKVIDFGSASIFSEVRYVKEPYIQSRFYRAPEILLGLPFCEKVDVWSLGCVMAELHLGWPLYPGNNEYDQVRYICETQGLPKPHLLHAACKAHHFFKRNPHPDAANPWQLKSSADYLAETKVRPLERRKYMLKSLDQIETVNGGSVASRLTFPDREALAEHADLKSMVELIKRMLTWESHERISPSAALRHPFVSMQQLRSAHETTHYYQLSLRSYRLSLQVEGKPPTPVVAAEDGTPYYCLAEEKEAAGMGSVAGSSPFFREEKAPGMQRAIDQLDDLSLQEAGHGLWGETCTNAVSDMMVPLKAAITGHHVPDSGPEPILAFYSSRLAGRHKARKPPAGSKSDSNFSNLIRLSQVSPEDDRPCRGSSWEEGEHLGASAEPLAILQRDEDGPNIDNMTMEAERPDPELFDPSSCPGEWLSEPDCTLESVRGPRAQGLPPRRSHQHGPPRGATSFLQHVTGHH
# [15] = target: T2, Homeodomain-interacting protein kinase 4 (Homo sapiens); settings: at 1 µM
# [16] = target: Mitogen-activated protein kinase 9 (Homo sapiens) (UniProt P45984); settings: at 0.1 µM
# Sequence of Mitogen-activated protein kinase 9 (Homo sapiens) (P45984 whole entry, looked up): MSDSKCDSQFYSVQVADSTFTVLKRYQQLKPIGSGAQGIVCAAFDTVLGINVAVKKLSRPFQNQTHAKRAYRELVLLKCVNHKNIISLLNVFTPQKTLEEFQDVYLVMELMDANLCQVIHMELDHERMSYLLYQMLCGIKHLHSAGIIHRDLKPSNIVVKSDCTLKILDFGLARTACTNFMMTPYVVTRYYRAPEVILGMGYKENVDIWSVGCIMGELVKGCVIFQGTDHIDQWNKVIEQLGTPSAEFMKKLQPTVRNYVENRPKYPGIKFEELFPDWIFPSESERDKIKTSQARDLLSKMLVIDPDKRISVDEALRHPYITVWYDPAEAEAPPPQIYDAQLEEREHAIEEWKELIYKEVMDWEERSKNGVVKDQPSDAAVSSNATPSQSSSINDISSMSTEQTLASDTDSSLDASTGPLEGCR
# [17] = target: Mitogen-activated protein kinase 9 (Homo sapiens) (UniProt P45984); settings: at 1 µM
# [18] = target: Mitogen-activated protein kinase 1 (Homo sapiens) (UniProt P28482); settings: at 0.1 µM
# Sequence of Mitogen-activated protein kinase 1 (Homo sapiens) (P28482 whole entry): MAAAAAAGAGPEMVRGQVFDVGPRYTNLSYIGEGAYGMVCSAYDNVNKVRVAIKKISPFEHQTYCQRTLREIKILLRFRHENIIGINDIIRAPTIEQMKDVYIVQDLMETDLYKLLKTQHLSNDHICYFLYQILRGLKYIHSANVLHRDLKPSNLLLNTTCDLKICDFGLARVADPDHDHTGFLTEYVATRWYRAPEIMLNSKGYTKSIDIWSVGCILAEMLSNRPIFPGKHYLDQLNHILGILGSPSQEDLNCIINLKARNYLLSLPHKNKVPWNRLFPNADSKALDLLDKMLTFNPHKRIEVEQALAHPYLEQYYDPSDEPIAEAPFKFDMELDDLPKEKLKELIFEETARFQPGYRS
# [19] = target: Mitogen-activated protein kinase 1 (Homo sapiens) (UniProt P28482); settings: at 1 µM
# [20] = target: Mitogen-activated protein kinase 3 (Homo sapiens) (UniProt P27361); settings: at 0.1 µM;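 also: each value is a mean inhibition figure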
# Sequence of Mitogen-activated protein kinase 3 (Homo sapiens) (P27361 whole entry): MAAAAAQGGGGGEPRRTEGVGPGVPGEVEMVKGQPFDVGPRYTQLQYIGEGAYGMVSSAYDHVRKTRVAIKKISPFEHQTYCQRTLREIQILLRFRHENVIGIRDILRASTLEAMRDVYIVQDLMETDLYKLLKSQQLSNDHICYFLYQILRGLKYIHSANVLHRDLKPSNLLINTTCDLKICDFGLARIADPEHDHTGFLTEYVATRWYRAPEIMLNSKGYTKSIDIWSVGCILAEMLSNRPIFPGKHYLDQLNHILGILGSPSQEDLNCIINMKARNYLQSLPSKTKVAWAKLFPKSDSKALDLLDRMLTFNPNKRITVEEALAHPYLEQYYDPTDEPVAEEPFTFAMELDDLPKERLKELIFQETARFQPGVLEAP
# Sequence of Dual specificity protein kinase CLK3 (Homo sapiens) (P49761 whole entry, looked up): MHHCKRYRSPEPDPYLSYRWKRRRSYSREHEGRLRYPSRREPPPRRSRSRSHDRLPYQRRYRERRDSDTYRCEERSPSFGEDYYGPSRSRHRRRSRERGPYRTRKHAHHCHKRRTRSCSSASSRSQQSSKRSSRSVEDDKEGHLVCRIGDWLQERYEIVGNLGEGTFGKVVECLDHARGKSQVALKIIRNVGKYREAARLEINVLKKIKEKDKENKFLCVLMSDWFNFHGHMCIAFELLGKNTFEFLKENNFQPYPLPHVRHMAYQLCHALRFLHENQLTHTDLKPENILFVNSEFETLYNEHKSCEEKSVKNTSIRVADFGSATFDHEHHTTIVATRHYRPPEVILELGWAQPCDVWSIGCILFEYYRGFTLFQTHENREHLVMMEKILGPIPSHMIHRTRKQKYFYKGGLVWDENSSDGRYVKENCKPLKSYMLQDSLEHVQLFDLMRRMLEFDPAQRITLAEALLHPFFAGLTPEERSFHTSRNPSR
SMILES,inhibition [1],inhibition [2],inhibition [3],inhibition [4],inhibition [5],inhibition [6],inhibition [7],inhibition [8],inhibition [9],inhibition [10],inhibition [11],inhibition [12],inhibition [13],inhibition [14],inhibition [15],inhibition [16],inhibition [17],inhibition [18],inhibition [19],inhibition [20]
Fc1ccc(-c2nn3ncccc3c2-c2ccnc(Nc3ccc4c(c3)OCCO4)n2)cc1,0.91%,1.5%,3.37%,0.99%,-1.69%,3.56%,4.44%,19.6%,59.7%,39%,76.1%,-1.25%,-1.1%,-0.3%,4.58%,58.4%,84.9%,2.51%,11.1%,5.61%
CCc1nn2ncccc2c1-c1ccnc(NC2CC2)n1,0.97%,1.95%,4.71%,1.01%,5.27%,1.81%,10.9%,6.96%,9.03%,6.18%,7.53%,-1.75%,9.32%,2.35%,20.9%,2.47%,5.7%,1.85%,3.78%,-0.55%
N#Cc1c(NC(=O)CN2CCOCC2)sc2c1CCCC2,7.77%,7.33%,11%,4.95%,8.26%,1.96%,4.75%,10.6%,9.38%,11%,7.42%,6.67%,10.1%,7.62%,6.09%,4.4%,9.83%,4.06%,4.79%,3.09%
CCCN1CCC(c2ccc(Nc3nc(Nc4cc(F)ccc4C(N)=O)c4cc[nH]c4n3)c(OC)c2)CC1,22%,63.1%,81.9%,65.2%,81.9%,10.3%,49%,6.12%,8.5%,4.67%,9.55%,49.2%,81.5%,59.6%,84.6%,68%,83.8%,9.4%,30.2%,4.94%
COc1cc(Nc2nccc(Nc3ccc4c(C)n[nH]c4c3)n2)cc(OC)c1OC,6.44%,0.88%,7.54%,2.83%,5.43%,1.95%,4.25%,2.79%,17.3%,2.73%,16.1%,-0.29%,1.88%,1.59%,3.91%,2.22%,13.6%,0.66%,3.16%,1.57%
[O-][S+]1CCN(Cc2ccc(-c3ccc4ncnc(Nc5ccc(OCc6cccc(F)c6)c(Cl)c5)c4c3)o2)CC1,1.25%,4.05%,3.96%,0.06%,1.57%,4.92%,4.13%,3.26%,5.28%,3.06%,4.76%,-2.75%,1.62%,0.28%,0.6%,3.35%,1.33%,7.21%,6.45%,5.68%
c1ccc(-c2nc3n(c2-c2ccc4c(c2)OCO4)CCC3)nc1,1.02%,1.52%,6.32%,1.24%,5.19%,1.61%,1.95%,1.93%,5.52%,2.03%,6.89%,0.04%,0.44%,-0.4%,-0.33%,1.36%,1.96%,-0.55%,0.62%,0.29%
CC(=O)Nc1cccc(C#Cc2cncnc2Nc2ccc(OCc3cccc(F)c3)c(Cl)c2)c1,0.73%,-0.41%,1.4%,0.85%,-0.33%,3.61%,1.41%,2.72%,5.35%,1.98%,4.53%,-1.76%,-0.76%,1.24%,4.47%,2.12%,3.22%,2.93%,3.14%,2.14%
CNC(=O)c1cc(-c2ccc(F)cc2)cc(-c2ccc(S(=O)(=O)N3CCCC3)cc2)c1N,1.45%,2.86%,3.9%,-1.54%,-0.38%,2.23%,2.03%,3.5%,5.1%,2.65%,4.74%,-2.69%,-0.12%,-0.78%,0.3%,1.82%,2.81%,4.15%,4.03%,2.42%
Fc1ccc(-c2nn3ccccc3c2-c2ccncc2)cc1,0.88%,0.99%,3.18%,0.03%,2.03%,0.76%,1.76%,1.02%,6.14%,1.33%,10.7%,-1.55%,0.97%,-0.72%,0.37%,4.3%,25.4%,0.83%,1.21%,1.33%
NS(=O)(=O)c1ccc(Nc2ncc(-c3ccccc3)o2)cc1,6.65%,6.93%,16%,5.92%,12.5%,2.13%,8.68%,12.9%,43.4%,11.4%,35.4%,9.46%,28.8%,6.48%,24.3%,1.48%,7.69%,2.91%,3.4%,2.41%
CCN1CCC(CC(=O)Nc2n[nH]c3nnc(-c4cccc(F)c4F)cc23)CC1,2.16%,10.4%,53.1%,7.85%,46.9%,1.7%,5.64%,88.8%,93.9%,85%,94.4%,-3.8%,8.59%,0.11%,3%,2.02%,-0.48%,4.04%,2.72%,3.44%
CC(=O)NCc1cccc(C#Cc2cncnc2Nc2ccc(OCc3cccc(F)c3)c(Cl)c2)c1,0.27%,1.8%,6.71%,0.66%,1.17%,1.17%,-0.66%,3.24%,8.35%,2.82%,7.42%,-1.17%,0.08%,-1.54%,2.87%,0.88%,0.54%,0.71%,1.78%,-0.54%
